Screens: PubChem, National Center for Advancing Translational Sciences (NCATS)
Pf growth 96h: P. falciparum growth inhibition at 96 hours; P. falciparum luciferase reporter growth, 96 h; Potency, µM (titrated, usually from 28.7 µM), most hits filed as inhibitors; 6.9% of 320,000 active
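Cell-based qHTS: luciferase-tagged P. falciparum in erythrocytes (2% hematocrit, 0.05% parasitemia final) incubated with compounds for 96 hours, 37 C, 5% CO2; luciferase detection reagent then added and luminescence measured.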
HCV inhibitor: blocks hepatitis C virus; Huh7.5.1 HCVcc-Cre infection, luciferase reporter, 44 h; Potency, µM (top dose mostly 41.8 µM), usual class: inhibitors; 3.4% of 340,000 active; AID 651820
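Luciferase read-out (15 sec integration) after a 15 min room-temperature substrate step quantifies HCVcc-Cre infection. Cells, 1,000 per well, had compound added 4 h post-plating, then virus at ~0.5 moi, and were cultured 44 h.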
CHX counter: counter-screen for Shiga toxin inhibitors: cycloheximide protein synthesis inhibition. cell reporter, cycloheximide protein synthesis inhibition counterscreen. AID 2314. 12% of 300,000 active. max response, %; in the data active = max response mostly above about 13%, no sharp cut-off; inactive = mostly below about 14%; note: read at 38.3 µM for the half of the compounds with a filed dose
Pf growth 48h: inhibits P. falciparum growth in the first generation, 48 h; P. falciparum luciferase growth in erythrocytes, 48 h; Potency, µM (top dose mostly 28.7 µM), actives largely listed as inhibitors; 5.9% of 310,000 active; AID 504832
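A one-generation exposure of luciferase-tagged malaria parasites in RPMI 1640/Albumax erythrocyte culture, 37 C and 5% CO2. Inhibition is inferred from decreased luminescence after adding detection reagent.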
Shiga toxin inh: blocks Shiga toxin action in Vero cells. 9.2% of 290,000 active. Vero cells, Shiga toxin protein synthesis inhibition reporter. inhibition, % at 38.7 µM; in the data active = inhibition mostly above about 28%, no sharp cut-off; inactive = mostly below about 43%
AMA1 RON2 block: inhibitors of Plasmodium falciparum AMA1-RON2 interaction. AlphaScreen AMA1-biotinylated RON2 peptide binding. Potency, µM (top dose mostly 58.2 µM), usual class: inhibitors. 0.2% of 360,000 active. AID 720542; note: nearly all actives have a fitted effect of over 45% in size
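AMA1 (3D7) with his tag at 25 nM final met compounds first, then biotinylated RON2 peptide at 25 nM; detection used donor plus acceptor beads, 10 µg/mL apiece, read by AlphaScreen after 30 min at room temperature.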
Large screens that a line does not name were inactive. Only some compounds are listed: those with a hit (about 21% of all), similar ones and a draw of the others. Unless noted, calls come from the whole dose curve; as a rule, active = well fitted curve in the direction sought with a large enough effect; inconclusive = small, poorly fitted or top-dose-only effect, or another doubt; inactive = no such curve, though single readings can be large; an effect the other way counts as inactive or inconclusive.

Cc1cc(=O)oc2cc(NC(=S)NNC(=O)c3c(Cl)cnn3C)ccc12	Pf growth 96h inconclusive, Shiga toxin inh 48 (no result: HCV inhibitor)
O=C1Nc2c(c(=O)[nH]c(=O)n2Cc2ccccc2)C1(NS(=O)(=O)c1ccccc1)C(F)(F)F (stereo unspecified)	Pf growth 96h 15µM
Cc1c(C(=O)NCC2CCCO2)oc2ccc3c(c12)C(=O)CC(C)(C)O3 (stereo unspecified)	CHX counter 40, Shiga toxin inh 75
O=C(N/N=C/c1c[nH]c2ccccc12)c1ccc([N+](=O)[O-])cc1Cl	none
C(=N\n1cnnc1)/c1cccs1	none (no result: Pf growth 96h)
COCCn1c(C)cc(/C=C2/NC(=O)N(Cc3ccc(C)cc3)C2=O)c1C	Pf growth 96h inconclusive, HCV inhibitor inconclusive, Pf growth 48h inconclusive
CN(C)CCCN(C(=O)c1ccc2c(c1)OCCO2)c1nc2ccc(Cl)cc2s1	Pf growth 96h 12µM, CHX counter 15, Pf growth 48h 10µM (no result: HCV inhibitor, AMA1 RON2 block)
Cc1ccc(C(=O)/C=C/c2ccccc2)o1	Pf growth 96h inconclusive, CHX counter 40 (no result: Pf growth 48h)
Cc1sc2ncn(CC(=O)NCC(=O)N3CCN(c4ccc(F)cc4)CC3)c(=O)c2c1C	none
CC(C)(C)n1ncc2c(=O)n(CC(=O)NCc3ccco3)cnc21	HCV inhibitor inconclusive, CHX counter 46, Shiga toxin inh 67
CCCCSCc1nc2ccccn2c1Br	Pf growth 96h inconclusive, CHX counter 31.4, Pf growth 48h inconclusive, Shiga toxin inh 56.4
O=C(CSc1nnc(Cc2cc(=O)[nH]c(=O)[nH]2)n1-c1ccccc1)N1CCCc2ccccc21	none
O=C(Nc1nnc(SCc2ccc(F)cc2)s1)c1ccc2ncsc2c1	HCV inhibitor inconclusive, CHX counter 65, Shiga toxin inh active, AMA1 RON2 block inconclusive
COC(=O)Cc1cc(=O)[nH]c(Nc2nc3ccccc3o2)n1	CHX counter 17, Shiga toxin inh 31
Cn1c(N)c(C(=O)COC(=O)c2ccc(Br)o2)c(=O)n(C)c1=O	none
CC(Oc1ccccc1F)C(=O)Nc1ccc2ccccc2c1 (stereo unspecified)	CHX counter 45, Shiga toxin inh 80
O=C(c1cc2ccccn2n1)N1CCN(c2cccc(C(F)(F)F)c2)CC1	Pf growth 96h 9.3µM
COc1cccc(/C=N/NC(=O)CSCC(=O)Nc2ccccc2)c1O	Pf growth 96h inconclusive, HCV inhibitor 25.1µM, Pf growth 48h inconclusive
COc1cc(-c2nc3ccccc3s2)ccc1O	HCV inhibitor inconclusive, CHX counter 45, Shiga toxin inh 80 (no result: Pf growth 96h)
CCOC(=O)CSC1=C(C#N)C(c2ccco2)C(C(=O)Nc2cccc(C(F)(F)F)c2)=C(C)N1 (stereo unspecified)	HCV inhibitor inconclusive, Pf growth 48h 10µM
O=S(=O)(Nc1nc2ccccc2nc1NCc1ccco1)c1ccc(Cl)cc1	none
O=C(CC1CC2CCC1C2)N1CCN(S(=O)(=O)c2ccc(F)cc2)CC1 (stereo unspecified)	none (no result: Pf growth 96h, HCV inhibitor, CHX counter, Pf growth 48h, Shiga toxin inh)
Cc1ccc(S(=O)(=O)N2CCN(S(=O)(=O)c3ccccc3Br)CC2)cc1	none (no result: Pf growth 96h, CHX counter, Pf growth 48h, Shiga toxin inh)
O=C(OC1CCCCC1=O)c1cc(Cl)ccc1[N+](=O)[O-] (stereo unspecified)	none
Cc1ccc2c(nc3s/c(=C\c4ccc(-c5ccccc5C(=O)O)o4)c(=O)n32)c1C	Pf growth 48h inconclusive
O=C(Nc1cccc(S(=O)(=O)N2CCCCC2)c1)c1c2c(nc3ccccc13)CCN(Cc1ccccc1)C2	Pf growth 96h 2.6µM, HCV inhibitor inconclusive, Pf growth 48h 2.9µM
CN(c1ccc(C(=O)Nc2nccs2)cc1)S(=O)(=O)c1ccccc1	HCV inhibitor inconclusive, CHX counter 37.7, Pf growth 48h inconclusive, Shiga toxin inh 56.6
CCC1(C)Cc2nc3[nH]c(=S)n(-c4ccccc4C)c(=O)c3cc2CO1 (stereo unspecified)	none
COc1cc(C(=O)Nn2cnnc2)ccc1OC(F)F	none
CCN1/C(=C/C(=O)c2ccco2)Sc2ccccc21	HCV inhibitor inconclusive, CHX counter 24
COc1ccc(NC(=O)COC(=O)CNC(=O)C2CCCCC2)cc1OC	none (no result: Pf growth 96h, CHX counter, Pf growth 48h, Shiga toxin inh)
O=Cc1ccc(OCC(=O)NCC2CCCO2)cc1 (stereo unspecified)	none
CC(C)(C)OC(=O)N1CCC(C(=O)N2CCCCCC2)CC1	Pf growth 96h 12µM
O=C(Nc1ccccc1Cl)OCc1cncs1	CHX counter 17
COc1ccc(NC(=S)NC(=NS(=O)(=O)c2ccc(Cl)cc2)c2ccccc2)cc1	HCV inhibitor inconclusive (no result: Pf growth 96h, CHX counter, Pf growth 48h, Shiga toxin inh)
Cc1ccc(CNC(=O)c2ccc(CNc3c(N4CCCC4)c(=O)c3=O)cc2)cc1	none (no result: Pf growth 48h)
Nc1cc(N)nc(SCC(=O)NC2CCCCCCC2)n1	none (no result: CHX counter, Shiga toxin inh)
O=C(N/N=C/c1cccnc1)c1cc(-c2ccc(Br)cc2)nc2ccccc12	none
CCCC1S/C(=N/N=C/c2cccs2)NC1=O (stereo unspecified)	HCV inhibitor inconclusive
N#CC(C#N)=Cc1cn(-c2ncc(C(F)(F)F)cc2Cl)c2ccccc12	none
Cn1c(CCNC(=O)c2ccco2)nc2cc([N+](=O)[O-])ccc21	Pf growth 96h 2.6µM
CCCOC(=O)c1ccc(NC(=O)Oc2ccccc2)cc1	none
COc1ccc(-c2cc3nc4c(c(N5CCC6(CC5)OCCO6)n3n2)CCC4)cc1	HCV inhibitor inconclusive, Pf growth 48h inconclusive
CCOC(=O)N/N=C/c1ccc(N(CC)CC)cc1O	Pf growth 96h 4.1µM, HCV inhibitor 3.5µM, CHX counter 23, Pf growth 48h inconclusive, Shiga toxin inh 62
O=C1CSC(c2cn(-c3ccccc3)nc2-c2ccc3c(c2)OCCO3)N1CCN1CCOCC1 (stereo unspecified)	Pf growth 48h 8.3µM
CCCC1NC(=O)c2cc3ccccc3cc2-n2c1nc1ccc(F)cc1c2=O (stereo unspecified)	none (no result: Pf growth 96h, HCV inhibitor, CHX counter, Pf growth 48h, Shiga toxin inh)
Cc1ccc2oc(-c3ccc(NC(=O)c4ccncc4)cc3O)nc2c1	CHX counter 29, Shiga toxin inh 44
Cc1nnc(NC(=O)c2ccc(S(=O)(=O)N3CC(C)CC(C)C3)cc2)o1 (stereo unspecified)	none
Cc1ccc(-c2csc(N3CCC[C@@H]3C(=O)NCCn3c(C(F)(F)F)nc4ccccc43)n2)cc1	Pf growth 96h 2.3µM, HCV inhibitor inconclusive, Pf growth 48h inconclusive
